Calls of active or inactive are those of the source. A call without a number means that no potency is given here. The call rests on the fitted dose curve; in most records, active means well fitted curve in the direction sought with a large enough effect; inactive means no such curve, though single readings can be large or run the other way.
molecular target: Epidermal growth factor receptor (Homo sapiens) (UniProt P00533); assay: Assay for Inhibitors of the ERK Signaling Pathway using a Homogeneous Screening Assay: EGFR Kinase Inhibition; conditions: homogeneous biochemical assay; series mostly up to 21.9 µM
Sequence (P00533 whole entry, looked up): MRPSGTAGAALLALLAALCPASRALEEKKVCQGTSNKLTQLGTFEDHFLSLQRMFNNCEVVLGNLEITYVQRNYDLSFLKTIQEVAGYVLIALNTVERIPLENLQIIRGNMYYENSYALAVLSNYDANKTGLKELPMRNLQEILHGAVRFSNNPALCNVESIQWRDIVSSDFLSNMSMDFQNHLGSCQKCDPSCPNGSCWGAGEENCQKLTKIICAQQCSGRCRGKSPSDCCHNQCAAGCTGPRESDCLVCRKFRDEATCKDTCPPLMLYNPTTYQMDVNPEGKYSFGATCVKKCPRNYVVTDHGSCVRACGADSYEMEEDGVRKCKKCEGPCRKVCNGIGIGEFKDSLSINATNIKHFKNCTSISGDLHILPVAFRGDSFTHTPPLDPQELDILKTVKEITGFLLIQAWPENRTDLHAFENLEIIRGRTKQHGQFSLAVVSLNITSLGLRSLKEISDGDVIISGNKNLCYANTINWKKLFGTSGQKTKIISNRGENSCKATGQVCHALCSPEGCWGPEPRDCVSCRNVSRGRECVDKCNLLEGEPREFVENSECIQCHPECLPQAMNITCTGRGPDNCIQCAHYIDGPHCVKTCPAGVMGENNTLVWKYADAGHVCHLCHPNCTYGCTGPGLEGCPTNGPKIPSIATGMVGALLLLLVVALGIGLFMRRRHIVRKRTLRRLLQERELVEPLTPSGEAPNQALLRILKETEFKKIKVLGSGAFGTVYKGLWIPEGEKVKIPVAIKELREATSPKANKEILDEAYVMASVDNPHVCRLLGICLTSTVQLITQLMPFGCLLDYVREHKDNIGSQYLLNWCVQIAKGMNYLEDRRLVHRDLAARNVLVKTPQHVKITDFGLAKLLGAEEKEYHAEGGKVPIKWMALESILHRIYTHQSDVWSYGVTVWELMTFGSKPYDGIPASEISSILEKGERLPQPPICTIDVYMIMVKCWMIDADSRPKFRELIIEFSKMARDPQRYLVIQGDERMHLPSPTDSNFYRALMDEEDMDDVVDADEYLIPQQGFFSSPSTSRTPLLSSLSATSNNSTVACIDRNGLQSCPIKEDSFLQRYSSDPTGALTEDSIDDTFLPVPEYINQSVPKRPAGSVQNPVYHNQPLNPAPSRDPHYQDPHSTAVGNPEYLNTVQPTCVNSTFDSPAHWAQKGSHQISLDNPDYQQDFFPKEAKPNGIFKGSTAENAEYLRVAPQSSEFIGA
Description: qHTS Assay for Inhibitors of the ERK Signaling Pathway using a Homogeneous Screening Assay
NIH Chemical Genomics Center [NCGC]
NIH Molecular Libraries Screening Centers Network [MLSCN]
Assay Submitter (PI): Dr. Wei Zheng, NCGC/NIH
The Ras/extracellular-signal-regulated kinase (ERK) mitogen activated protein (MAP) kinase signaling pathway (ERK1/2 cascade) plays is a key role in transmitting signals from the cell surface to the nucleus (Nishida and Gotoh 1993; Chang and Karin, 2001). The cascade is initiated by the small G-protein Ras, which recruits Raf […], where activation occurs. Alternatively, this pathway can be activated by elevating intracellular cAMP.
Activation of the ERK pathway is essential in increased cell division and cell survival. Sustained and constitutive activation of the ERK pathway, however, has been linked to uncontrolled cell proliferation, increased cell survival, and tumor progression. Thus, the ERK has been as an attractive target for cancer chemotherapy in the past few years (Sebolt-Leopold and Herrera, 2004). Given its physiological and pathological importance, assessment of ERK phosphorylation has been broadly performed in both basic research and drug discovery. Most assays for the measurement of ERK phosphorylation use the antibody-based detection methods, such as western blot and ELISA. These assays require multiple reagent additions with cell wash steps and are not suitable for high-throughput screening.
The current cell-based ERK phosphorylation assay was performed using AlphaScreen platform. AlphaScreen is a two bead-based proximity-dependent chemical energy transfer luminescent assay platform. The assay reagents (ERK SureFire(TM) kit) were supplied from TGR BioSciences (Australia). In the presence of specific antibodies, phosphorylated ERK will bring "donor" and "acceptor" beads to a proximity range (<200 nm), and subsequently lead a chemical luminescent reaction upon exciting donor beads with 680 nm laser. To validate pathway hits from the cell-based assay, enzyme assays consisting of EGFR tyrosine kinase, Raf and MEK were used as a means of deciphering the enzymes of target for the prioritized group of compounds derived from the HEK-293 cell based assay. The compounds were tested against significant members of the ERK signaling pathway EGFR and EGFR mutants (EGFR L858R, EGFR T790M, and EGFR L858R T790M). In order to establish the specificity of the prioritized compounds for EGFR and EGFR mutants, the compounds were also assayed against other important ERK signaling pathway enzymes, c-RAF and MEK-1.
NCGC Assay Protocol Summary:
The HTRF kinase assay (components supplied as kit by Cisbio) was chosen for the EGFR and EGFR mutant enzyme assays that applied the time resolved fluorescence resonance energy transfer (TR-FRET) principle. A peptide substrate is labeled with a biotin that can bind to XL665 labeled streptavidin and the anti-phosphoresidue antibody is labeled with Eu+. Upon phosphorylation of the substrate, the antibody binds to phosphorylated substrate that enables TR-FRET detection in homogenous assay format.
An HTRF Kinease TK assay kit (Cisbio, Bedford, MA) was used to develop the EGFR and EGFR mutant assays (Harbert et al., 2008. Harbert C, Marshall J, Soh S, Steger K. Development of a HTRF Kinase Assay for Determination of Syk Activity. Current Chemical Genomics. 1: 20-26. 2008). EGFR and EGFR mutants were obtained from Invitrogen. The assay buffer was composed of 50 mM HEPES (pH 7.0), 5 mM MgCl2, 5mM DTT, 0.1 % NaN3, 0.1 % BSA and 0.1 mM orthovanadate.
The HTRF assays were preformed according to the HTRF Kinease TK kit. Optimization for each enzyme was preformed in 384 well format (data not included). All reagents were dispensed into 1536 well plates.
(1) Enzyme, […] EGFR at 3 nM final
(2) Compound, 22 nl, Library Compounds in 0.128 to 10 mM titration series or control
(3) Reagent, 1.5 ul 10 uM ATP and 0.25 uM substrate final
(4) Incubation for 30 min, Ambient conditions
[…]

SMILES	Potency
Cc1ccc2nc(=O)c(NNc3ccccc3)cnc2c1	708 nM (active)
Fc1ccc(Nc2ncnc3sc4c(c23)CCC4)cc1F	70.8 nM (active)
O=C1c2ccccc2C(=O)c2c1cccc2N1CCCC1	inactive
Cc1ccc(NNc2c(C)nc3ccccc3nc2=O)cc1	4470 nM (active)
COc1ccc(C(=O)c2ccc(Cl)c([N+](=O)[O-])c2)cc1	inactive
CCn1c(=O)c2[nH]c(-c3ccccc3)nc2n(CC)c1=O	inactive
N#C/C(=C(/N)Sc1ccc(N)cc1)c1ccccc1C(F)(F)F	inactive
O=C(Nc1nc(-c2ccccc2)cs1)c1ccc(N2CCOCC2)c([N+](=O)[O-])c1	inactive
CN(C)c1cccc2c1C(=O)c1ccccc1C2=O	inactive
Cn1nc(-c2ccc(Cl)cc2)nc2c(=O)n(C)c(=O)nc1-2	inactive
CNc1cccc2c1C(=O)c1ccccc1C2=O	inactive
Cn1c(=O)[nH]c2nnc(-c3ccc(Cl)c(Cl)c3)nc2c1=O	inactive
CCN(CC)CCC(=O)Nc1cccc2c1C(=O)c1ccccc1C2=O	inactive
Cn1nc(-c2ccccn2)nc2c(=O)n(C)c(=O)nc1-2	inactive
CS(=O)(=O)CCNCc1nc(-c2ccc3ncnc(Nc4ccc(OCc5cccc(F)c5)c(Cl)c4)c3c2)cs1	8.9 nM (active)
O=C1c2ccccc2C(=O)c2c(NCCCN(CCO)CCO)cccc21	inactive
Cc1nc2ccccc2nc(=O)c1NNc1ccccc1	708 nM (active)
